A selection: hits, their analogues and other compounds. The true share with any hit is near 11%.
VP16 counter: counter-screen for ROR gamma inhibitors: Gal4-VP16 reporter; Potency, µM (highest dose often 53.6 µM), inactives show at the top dose activity, negative = inhibition, usual class: inhibitors; hit rate 3.5% among 310,000; Drosophila S2 Gal4-VP16 UAS-luciferase, luminescence, 20 h;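 also: Gal4-VP16 expression switched on by copper sulfate through the metallothionein promoter; potency is read from the fitted curve at half-maximal effect; % is scaled to controls: 0 for no effect and ±100 for the full control effect; nearly all actives have a fitted effect of over 50% in size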
IL-1B inflam inh: blocks inflammasome-driven IL-1 beta release; hit rate 4.7% among 360,000; activity change, % at 57.5 µM; THP-1 LPS/ATP IL-1B secretion, AlphaLISA, 16 h; stronger effect = lower value; in the data active = activity change below about -50%; inconclusive = mostly about -30% to -49%; also: % is scaled to controls: 0 for no effect and ±100 for the full control effect
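Secreted IL-1B measured by AlphaLISA bead assay after 16 h compound exposure of THP-1 cells; compounds (final up to 57.5 uM) added 1 h before LPS (250 ng/mL) and ATP (1.25 mM) stimulation; lower signal means less secretion.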
SW480 rereplic: inducers of DNA re-replication in SW480 colon cancer cells; SW480 DNA re-replication, Hoechst DNA content imaging, 48 h; Potency, µM (titrated, usually from 46.1 µM), for inactives: at the highest dose re-replication activation, hits mostly activators; hit rate 1.8% among 340,000; AID 624297; also: potency is read from the fitted curve at half-maximal effect; % of control where 0% means no effect; nearly all actives have a fitted effect of over 55% in size
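Readout is total intensity of Hoechst-stained nuclei, excited at 405 nm and collected at 500-530 nm. Compound treatment lasted 48 hr at 37 C in 5% CO2 before staining.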
RORg inh: inhibitors of mouse ROR gamma transcriptional activity; P51450; Drosophila S2 Gal4-RORgamma UAS-luciferase reporter, 20 h; Potency, µM (doses to about 53.6 µM), without a hit: at the highest dose activity change, negative = inhibition, actives largely listed as inhibitors; hit rate 5.4% among 310,000; AID 2551; also: potency is read from the fitted curve at half-maximal effect; % is scaled to controls: 0 for no effect and ±100 for the full control effect; nearly all actives have a fitted effect of over 60% in size
Target sequence (P51450 whole entry, looked up, the tested form may be a part): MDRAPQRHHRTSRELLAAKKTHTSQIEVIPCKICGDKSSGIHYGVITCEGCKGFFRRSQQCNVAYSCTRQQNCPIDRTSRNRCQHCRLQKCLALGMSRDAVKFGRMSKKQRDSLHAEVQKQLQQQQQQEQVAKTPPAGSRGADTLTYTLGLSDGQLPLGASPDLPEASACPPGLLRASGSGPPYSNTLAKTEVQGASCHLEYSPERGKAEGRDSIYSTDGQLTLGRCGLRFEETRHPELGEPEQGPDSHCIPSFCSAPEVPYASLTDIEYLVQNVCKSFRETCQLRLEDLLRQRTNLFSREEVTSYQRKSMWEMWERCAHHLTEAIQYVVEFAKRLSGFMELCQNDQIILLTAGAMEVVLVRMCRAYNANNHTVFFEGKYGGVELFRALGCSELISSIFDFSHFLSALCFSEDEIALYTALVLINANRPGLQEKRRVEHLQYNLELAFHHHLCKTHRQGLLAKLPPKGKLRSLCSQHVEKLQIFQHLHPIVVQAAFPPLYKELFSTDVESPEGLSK
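Compounds are pin-transferred onto Drosophila Schneider cells expressing a copper-inducible Gal4–ROR gamma transactivation domain fusion. After 1 hr, copper sulfate is added to 700 uM final; luciferase is read 20 hr later.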
MCF10A rerep: inducers of DNA re-replication in MCF 10A breast cells | MCF 10A DNA re-replication, Hoechst nuclear intensity, 48 h | Potency, µM (titrated, usually from 46.1 µM), for inactives: top-dose activity, positive = re-replication, most hits filed as activators | hit rate 2.9% among 350,000 | AID 624296; also: potency is read from the fitted curve at half-maximal effect; % of control where 0% means no effect; nearly all actives have a fitted effect of over 50% in size
An asterisk follows results filed as active; i = inactive; ? = inconclusive; . = no result given; [ ] = dose if it differs, or a comment. Unless noted, calls follow the shape of the dose curve; as a rule, active = well fitted curve in the direction sought with a large enough effect; inconclusive = small, poorly fitted or top-dose-only effect, or another doubt; inactive = no such curve, though single readings can be large; an effect the other way counts as inactive or inconclusive.

SMILES | VP16 counter | IL-1B inflam inh | SW480 rereplic | RORg inh | MCF10A rerep
Nc1nc(SCc2ccc(Cl)cc2Cl)c2ncn(C3OC(CO)C(O)C3O)c2n1 (configuration not stated) | . | -13 | 0% | . | -11%
CSc1ccc(CN(C)Cc2cc(=O)oc3c(C)c(C)ccc23)cc1 | ? | 24 | -5% | 9% | ?
Cc1ccccc1C(=O)Nc1ccc(S(=O)(=O)N2CCCC2)cc1 | -5% | 0 | -1% | -14% | 9%
Cc1c(C(=O)O)oc2ccc(S(=O)(=O)N3CCCC3)cc12 | -17% | 25 | -7% | -6% | -2%
C/C(=N\Nc1ccc(Cl)cc1)c1ccccn1 | ? | 16 | 5% | ? | 2%
CCOC(=O)N1CCN(C(=O)CCN2C(=O)/C(=C\c3ccccc3OC)SC2=S)CC1 | 3% | 21 | 3% | -40% | 1%
Cn1ccc2c(-c3ccc4c(c3)OCCO4)cc3c(c21)C1CCC3C1 (configuration not stated) | . | 2 | . | . | .
Cc1ccc(CNC(=O)Cc2ccc(-n3cccc3)cc2)cc1 | 2% | -13 | 4.1µM* | -3% | 5.8µM*
O=C1/C(=C/c2cccnc2)SC(=S)N1Cc1ccco1 | . | -97* | ? | . | ?
Cc1ccc(/C=C(\C#N)c2nc3ccccc3[nH]2)s1 | 10µM* | -10 | ? | ? | 15%
COc1cccc(/C=C2/SC(=S)N(CCC(=O)N3CCOCC3)C2=O)c1 | ? | -95* | 9% | ? | ?
CCC(C)N(C(=O)CSc1nc(C)nc2ccccc12)C1CCS(=O)(=O)C1 (configuration not stated) | . | -59* | -6% | . | 4%
CCOC(=O)C1CCN(C(=O)c2cccc(N3C(=O)NC4CC3(C)Oc3ccc(C)cc34)c2)CC1 (configuration not stated) | -3% | -14 | -21% | 0% | -2%
COC(=O)[C@@]1(Cc2ccc(OC)cc2)[C@H]2c3cc(C(=O)N(C)C)n(Cc4ccc(OC(F)(F)F)cc4)c3C[C@H]2CN1C(=O)c1ccccc1 | -11% | -62* | 18µM* | ? | ?
Cc1ccc(NC2CCCN(C(=O)c3cc(C(C)C)nn3C)C2)cc1C (configuration not stated) | . | 28 | . | . | .
Cc1nnc(C)n1/N=C/c1c(O)ccc2ccccc12 | 5% | 19 | -2% | -15% | -1%
O=C(c1cc(-c2ccccc2Cl)on1)N1CCCC1 | ? | 25 | -26% | 13µM* | -19%
O=C1OCCC1Sc1nnc(-c2ccccc2Br)n1Cc1ccccc1 (configuration not stated) | -5% | -54* | -3% | 10% | 2%
N#CCCn1c(=O)c(-c2ccccc2)nc2cnc(OCc3ccccc3)nc21 | 4% | . | . | -5% | .
COc1ccc(-n2c(=S)[nH]c3cc(C(=O)NCc4ccc(F)cc4)ccc3c2=O)c(OC)c1 | ? | -14 | 2% | ? | 2%
CCn1ccnc1CN(C)Cc1nc(-c2cccc(Cl)c2)no1 | -9% | 34 | 1% | 18µM* | 2%
CNc1oc(-c2ccccc2Cl)nc1P(=O)(c1ccccc1)c1ccccc1 | ? | -79* | -3% | 7% | 19%
CCOC(=O)c1cc(-c2ccccc2)sc1NC(=O)C(C)Sc1nnnn1C (configuration not stated) | -1% | -76* | 15% | 30% | 7%
Cc1cc(=O)n2cccc(O)c2n1 | 1.8µM* | -57* | ? | 0.89µM* | 5%
COc1ccc(S(=O)(=O)N2CCCCCC2)cc1NC(=O)CN(C)Cc1ccc2c(c1)OCO2 | . | 0 | -1% | . | 25%
SMILES | VP16 counter | IL-1B inflam inh | SW480 rereplic | RORg inh | MCF10A rerep
CC(C)(C)c1ccc(C(=O)CCCN2CCC(OC(c3ccccc3)c3ccccc3)CC2)cc1 | 11µM* | . | -3% | 0%[10 µM] | 12µM*
COc1ccc(CCn2c(C)ccc2C)cc1OC | 0% | . | . | ? | .
CCC(C(=O)NCc1ccco1)n1nc(C)n2c(cc3occc32)c1=O (configuration not stated) | 4% | 22 | -11% | 24% | -3%
Cc1cc(C)c2nc(NNC(=O)c3ccc(S(=O)(=O)N4CC(C)CC(C)C4)cc3)sc2c1 (configuration not stated) | 7.9µM* | 104 | ? | 2µM* | ?
O=C(CCCN1C(=O)/C(=C\c2cccc(Br)c2)SC1=S)Nc1ccc(C(=O)O)cc1 | . | -4 | . | . | .
[O-]/[N+](=N\Nc1ccc(Cl)cc1)c1ccccc1 | . | 8 | 0% | . | -39%
CC(C)Oc1cccc(C(=O)NC(=S)Nc2ccc3c4c(cccc24)CC3)c1 | ? | -23 | 15% | 11µM* | ?
C[C@H](CO)N1C[C@H](C)[C@@H](CN(C)S(=O)(=O)c2cccs2)Oc2ccc(NC(=O)Cn3cnnn3)cc2C1=O | . | 7 | 18% | . | -26%
CCOc1ccccc1NC(=S)N1CCN(c2ccccc2F)CC1 | 14µM* | -8 | -1% | ? | 10%
Cc1ccc(-n2nnnc2SCc2nc3sc(C)c(C)c3c(=O)[nH]2)cc1 | ? | 5 | -132% | 11µM* | 16%
CCOC(=O)COc1cccc2c(=O)n(CC(N)=O)ccc12 | -7% | -58* | -7% | 5% | 0%
CCCCNC(=O)C[C@@H]1C[C@@]2(C(=O)OCC)CCCC=C2N(CCC2=CCCCC2)C1=O | . | -2 | . | . | .
O=C(NC1C/C=C\C(c2ccccc2)N(c2ccccc2)C(=O)C1)OCC1c2ccccc2-c2ccccc21 (configuration not stated) | . | ? | ? | . | -37%
Fc1ccc(C2C3=C(Nc4ncnn42)c2ccccc2OC3c2ccncc2)cc1 (configuration not stated) | 0% | -55* | 16% | -19% | 23%
O=C(NC(Cc1c[nH]c2ccccc12)C(=O)N1CCOCC1)c1cccs1 (configuration not stated) | 1% | 1 | 1% | -11% | -11%
COC(=O)c1ccc(CSc2ccc3nnc(-c4ccc(F)cc4)n3n2)o1 | 2% | -4 | -104% | -1% | 3%
O=C1CCC=C1C(O)c1ccccc1 (configuration not stated) | -9% | . | . | -1% | .
CC(C)=C(NC(=O)c1ccccc1Cl)C(=O)NCCc1nc2ccccc2[nH]1 | . | 7 | . | . | .
CC1CC(=S)Nc2ccccc2N1C(=O)Nc1ccccc1 (configuration not stated) | ? | 11 | -2% | 10µM* | 0%

From PubChem
